Results: PubChem BioAssay (NCATS)
Inconclusive results are not listed. Calls of active or inactive are those of the source. Calls come from the whole dose curve; as a rule, active = well fitted cell-killing curve with a large enough effect; inconclusive = small, poorly fitted or top-dose-only effect, or effect the other way; inactive = no such curve, though single readings can be large or run the other way.

Tests used:
[1] = Viability qHTS for spleen associated tyrosine kinase inhibitor (SYKi) naive MV4-11 cells (AID 1963823); note: nearly all actives have a fitted effect of over 40% in size
Summary of the method: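 SYKi-naive MV4-11 AML cells, 500 per well, were exposed to library compounds for 72 hr at 37 C, 5% CO2. Viability was then read by CellTiter-Glo luminescence after 10 min at room temperature.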

[2] = Viability qHTS for spleen associated tyrosine kinase inhibitor (SYKi) drug resistant MV4-11 cells (AID 1963824); note: nearly all actives have a fitted effect of over 35% in size
Summary of the method: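 SYK-inhibitor-resistant MV4-11 AML cells were seeded at 500 per well onto compound and cultured 72 hours (37 °C, 5% CO2). CellTiter-Glo was then added, and after 10 min at room temperature, luminescence gave viability.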
Potency is the fitted concentration of half-maximal effect.

Structure (SMILES)	Potency [1]	Potency [2]
CC(=O)O[C@H]1C[C@@]2(C)[C@@H](C[C@@H](O)[C@H]3[C@@]4(C)CC[C@@H](O)[C@@H](C)[C@@H]4CC[C@@]32C)/C1=C(\CCC=C(C)C)C(=O)O	inactive	inactive
O=C(Nc1ccc2[nH]ncc2c1)C1CCC1	inactive	inactive
O=C(c1cn(Cc2cncn2Cc2ccc(Br)cc2)cc1-c1cccc2ccccc12)N1CCOCC1	820 nM (active)	1640 nM (active)
C[C@H]1[C@H](/C=C/c2ccc(-c3ccccc3C#N)cn2)[C@@H]2[C@@H](C)OC(=O)[C@@H]2C[C@@H]1C	8200 nM (active)	7310 nM (active)
CC(CCC1(O)OC2CC3C4CC=C5CC(O[C@@H]6O[C@H](CO)[C@@H](O[C@@H]7O[C@@H](C)[C@H](O)[C@@H](O)[C@H]7O)[C@H](O)[C@H]6O[C@@H]6O[C@@H](C)[C@H](O)[C@@H](O)[C@H]6O)CCC5(C)C4CCC3(C)C2C1C)CO[C@@H]1O[C@H](CO)[C@@H](O)[C@H](O)[C@H]1O (stereo partly drawn)	3480 nM (active)	3480 nM (active)
COc1c(Nc2ncc(Cl)c(N[C@H]3[C@@H](C(N)=O)[C@@H]4C=C[C@H]3C4)n2)ccc2c1CC[C@@H](N1CCOCC1)CC2	231 nM (active)	291 nM (active)
C[C@@H]1O[C@@H](O[C@H]2[C@H](Oc3cc(O)c(C(=O)CCc4ccc(O)cc4)c(O)c3)O[C@H](CO)[C@@H](O)[C@@H]2O)[C@H](O)[C@H](O)[C@H]1O	inactive	inactive
COc1ccc(CC2C(=O)NC(C)C(=O)N(C)C3Cc4ccc(cc4)Oc4cc(ccc4OC4OC(CO)C(O)C(O)C4O)CC(C(=O)NC(C)C(=O)NC(C)C(=O)N2C)N(C)C3=O)cc1 (stereo not drawn)	15.5 nM (active)	9.8 nM (active)
CO[C@H]1/C=C/C=C/C=C/C[C@H](OC(=O)[C@@H](C)NC(=O)C2CCCCC2)[C@H](C)[C@@H](O)/C(C)=C/CCc2cc(O)cc(c2)NC(=O)C1	96.8 nM (active)	109 nM (active)
C/C(=C\CCC(C)CCO)C(=O)OC[C@H]1O[C@@H](O[C@@H]2OC=C(C(=O)O)[C@H]3CC[C@](C)(O)[C@@H]23)C(O)[C@@H](O)C1O (stereo partly drawn)	inactive	inactive
CC1=CC(=O)CC2C1(O)CCC(C)C21CC(c2ccoc2)OC1=O (stereo not drawn)	inactive	inactive
O=C(OCC1=C[C@@H](O)[C@@H]2C=CO[C@@H](O[C@@H]3O[C@H](CO)[C@@H](O)[C@H](O)[C@H]3O)[C@H]12)c1ccc(O)cc1	inactive	inactive
N=c1nc2n(cc1F)C1OC(CO)C(O)C1O2 (stereo not drawn)	1640 nM (active)	2590 nM (active)
C[C@@H]1Cc2c([nH]c3ccccc23)[C@@H](c2c(F)cc(/C=C/C(=O)O)cc2F)N1CC(C)(C)F	23500 nM (active)	20900 nM (active)
